Compound activity deposited in PubChem by Johns Hopkins Ion Channel Center.
KCNQ2 inh – inhibitors of rat KCNQ2 potassium channel; 1.1% of 310,000 active; AID 2156; B-score at 10 µM; CHO-K1 KCNQ2, FluxOR thallium flux, 20 min; active compounds read low; O88943;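 active means fluorescence ratio B-score at most minus 3 library SDs, with starting brightness B-score within 2 library SDs, cut at about -5.5 in these data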
KCNQ2 pot – potentiators of rat KCNQ2 potassium channel. 0.54% of 310,000 active. B-score at 10 µM. CHO-K1 KCNQ2, FluxOR thallium flux fluorescence; active compounds read high. AID 2239. O88943;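 active means fluorescence ratio B-score at least 3 SD of library B-scores, with initial fluorescence B-score within 3 of them, cut at about 5.3 in these data; same plate scores as AID 2156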;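 further: B-score of peak minus minimum over baseline fluorescence ratio after K+ and Tl+ stimulus; positive B-score means potentiation of KCNQ2 with more thallium influx and brighter signal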
KCNQ2 inh conf – confirmation of rat KCNQ2 potassium channel inhibitors. activity change, negative = inhibition, % at 10 µM. KCNQ2-expressing cells, thallium flux, inhibition; active compounds read low. 57% of 1,000 active. shares compounds with KCNQ2 inh;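 further: 0% = vehicle wells and values are ratio percent relative to vehicle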
KCNQ1 spec – selectivity of KCNQ2 inhibitors against human KCNQ1; shares compounds with KCNQ2 inh; KCNQ1-expressing cells, FluxOR thallium flux fluorescence; active compounds read low; activity change, negative = inhibition, % at 10 µM; 15% of 1,000 active;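 active means activity change at least 3 SD of negative controls below their mean in both duplicate wells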;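 further: CHO cells stably transfected with KCNQ1 and depolarized by potassium stimulus; peak minus minimum fluorescence over baseline after thallium addition; 0% = vehicle negative control and -100% = blank without thallium stimulus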
Target sequence (P51787 whole entry, looked up): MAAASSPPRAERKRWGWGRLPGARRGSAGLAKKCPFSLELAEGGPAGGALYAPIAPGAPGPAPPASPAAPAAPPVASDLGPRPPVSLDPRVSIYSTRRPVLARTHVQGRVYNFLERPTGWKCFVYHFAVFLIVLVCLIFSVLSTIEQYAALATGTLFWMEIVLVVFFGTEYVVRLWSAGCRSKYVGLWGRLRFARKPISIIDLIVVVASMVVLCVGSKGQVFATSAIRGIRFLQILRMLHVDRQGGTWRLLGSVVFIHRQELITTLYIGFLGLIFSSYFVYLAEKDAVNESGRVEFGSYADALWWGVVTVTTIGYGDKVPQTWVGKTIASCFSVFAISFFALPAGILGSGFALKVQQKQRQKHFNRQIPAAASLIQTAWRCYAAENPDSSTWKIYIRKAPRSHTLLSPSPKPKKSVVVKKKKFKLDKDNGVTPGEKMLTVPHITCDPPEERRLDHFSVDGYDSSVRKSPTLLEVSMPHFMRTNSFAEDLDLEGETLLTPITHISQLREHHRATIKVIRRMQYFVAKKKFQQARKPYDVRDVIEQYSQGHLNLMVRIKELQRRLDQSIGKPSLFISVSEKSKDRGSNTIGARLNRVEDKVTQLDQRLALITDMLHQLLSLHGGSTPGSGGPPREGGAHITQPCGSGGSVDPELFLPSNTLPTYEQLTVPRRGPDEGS
CHO parental ctr – counter-screen for KCNQ2 inhibitors: effect in parental CHO cells; shares compounds with KCNQ2 inh; thallium flux counter-screen; active compounds read low; activity change, % at 10 µM; 14% of 1,000 active; AID 493029;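 further: 0% = vehicle negative controls with stimulus buffer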
KCNQ2 inh confirm – blocks rat KCNQ2 current in automated patch clamp | shares compounds with KCNQ2 inh | KCNQ2-expressing cells | calls only at 10 µM | 49% of 550 active | AID 588531
Numbers without * were called inactive; i = inactive; nt = no result given; + = active, no number. Most compounds without a hit are left out; they make up all but 1.6% or so of the library. Unless noted, how the calls were made is not given here.

SMILES	KCNQ2 inh	KCNQ2 pot	KCNQ2 inh conf	KCNQ1 spec	CHO parental ctr	others
COc1ccc(C(C[N+](=O)[O-])c2c(C)[nH]n(-c3ccccc3)c2=O)cc1 (stereo unspecified)	-7.05*	-7.05	-26.0%*	i	i	KCNQ2 inh confirm=i
CCn1ncc([N+](=O)[O-])c1C(=O)Nc1nc2cccc(C)c2s1	i	0.05	nt	nt	nt
CCn1c(SCc2nc3ccccc3s2)nnc1-c1ccccc1	i	nt	nt	nt	nt
COc1ccc(Nc2nc(C(=O)NCCCN3CCOCC3)cs2)cc1	i	nt	nt	nt	nt
CCCCNC(=O)c1ccc(NC(C)=O)c(Cl)c1	i	nt	nt	nt	nt
O=C1CSC(c2cccnc2)N1C1CCCCC1 (stereo unspecified)	i	0.39	nt	nt	nt
COc1ccc(S(=O)(=O)Nc2ccccc2C(N)=O)cc1OC	i	nt	nt	nt	nt
CN1/C(=C\C(=S)NC(=O)c2cccc(Br)c2)C(C)(C)c2ccccc21	-7.84*	-7.84	-22.0%*	i	i	KCNQ2 inh confirm=+
CCCN(CCC)C(=O)Cc1coc2ccc3ccccc3c12	-7.32*	-7.32	i	i	i
Cc1nn(C(C)C(=O)N2CCCCC2)c(=O)c2c1sc1ccccc12 (stereo unspecified)	-8.93*	-8.93	-30.0%*	i	i	KCNQ2 inh confirm=+
CCN1CCN(S(=O)(=O)c2ccc(Cl)c(C(=O)Nc3ccccc3N3CCOCC3)c2)CC1	i	nt	nt	nt	nt
COc1ccc(-c2oc3c4c(cc(OC)c3c(=O)c2CC=C(C)C)OC(C)(C)C=C4)c(OC)c1	-9.01*	-9.01	i	i	i
COc1ccc(-n2nc(C(=O)NCC(=O)NCC3COc4ccccc4O3)c3ccccc3c2=O)c(OC)c1 (stereo unspecified)	i	nt	nt	nt	nt
COc1ccc(-n2c(=O)c3c4c(sc3n(CC(=O)NC3CCCC3)c2=O)CCCC4)c(OC)c1	-6.71*	-6.71	i	i	i
Cc1cccc(NC(=O)c2ccc(COc3cccc4ccccc34)o2)n1	-8.76*	-8.76	-38.0%*	-34.0%*	-27.5%*	KCNQ2 inh confirm=i
Cc1c(Cl)cccc1-n1c(SCC(=O)NCc2cccs2)nnc1-c1ccncc1	i	0.01	nt	nt	nt
COc1ccc(-c2cc(C(F)(F)F)n3ncc(C(=O)N4CCc5ccccc5C4)c3n2)cc1	-6.77*	-6.77	i	i	i
CC(C)Cc1csc(NC(=O)C(C)C)c1C(=O)O	i	1.02	nt	nt	nt
Cc1cc(N)ccc1NC(=O)CN1CCCC1	i	nt	nt	nt	nt
Cc1cc(Nc2ccc(Cl)cc2)nc(NCc2ccccc2)n1	i	nt	nt	nt	nt
CCN(CC(=O)NCc1ccc(F)cc1)C(=O)CN1CCN(c2cc(Cl)ccc2C)CC1	-9.54*	-9.54	-26.5%*	i	i	KCNQ2 inh confirm=+
Cc1ccc(CNS(=O)(=O)c2ccc(C(C)(C)C)cc2)n1C	-7.14*	-7.14	nt	i	i	KCNQ2 inh confirm=+
O=C(CCN1CCOCC1)c1ccc2c(c1)OCCO2	-7.41*	-7.41	i	i	i
CC(=O)Nc1ccc2c3c(cccc13)CC2	i	1.37	nt	nt	nt
COc1ccc(OC)c(C(=O)c2c(C)oc3cc([N+](=O)[O-])c(O)c([N+](=O)[O-])c23)c1	i	0.84	nt	nt	nt
SMILES	KCNQ2 inh	KCNQ2 pot	KCNQ2 inh conf	KCNQ1 spec	CHO parental ctr	others
CCn1cnc2sc(C(=O)Nc3ccccc3OC)c(C)c2c1=O	i	nt	nt	nt	nt
COC(=O)c1ccc(C(=O)OC)c(NC(=O)COC(=O)C2CCCCC2)c1	i	0.28	nt	nt	nt
O=C(c1ccco1)N1CCN(c2nnc(-c3ccccc3)c3ccccc23)CC1	i	0.06	nt	nt	nt
CCN1CCN(C(=O)c2ccc(CN(c3ccccc3)S(=O)(=O)c3ccccc3)cc2)CC1	i	0.69	nt	nt	nt
CCN(Cc1ccccc1)C(c1cccs1)c1nnnn1C1CCCCC1 (stereo unspecified)	-10.3*	-10.3	-33.5%*	i	i	KCNQ2 inh confirm=i
CC(C)(C)c1ccc(S(=O)(=O)NCCc2ccncc2)cc1	i	nt	nt	nt	nt
O=C(NCC1CCCO1)C(c1ccc(F)cc1)N(Cc1ccc2c(c1)OCO2)C(=O)c1ccc(CN2CCOCC2)o1 (stereo unspecified)	i	0.53	nt	nt	nt
CC1=C(C(=O)OC2CCCCCC2)C(c2ccc(C)o2)C2=C(CCCC2=O)N1 (stereo unspecified)	i	0.82	nt	nt	nt
CCOC(=O)CCSc1nc(C(C)(C)C)cc(C(F)(F)F)c1C#N	i	nt	nt	nt	nt
Clc1ccc(COn2c(-c3ccccc3)nc3ccccc32)cc1	-14.5*	-14.5	i	i	i
COc1cc(C(=O)Nc2ccc(N3CCOCC3)cc2)ccc1OCc1c(C)noc1C	i	nt	nt	nt	nt
CCCOC(=O)c1ccc(Oc2c(-c3ccc(OCC)cc3O)n[nH]c2C)cc1	i	nt	nt	nt	nt
CC1CCc2sc(NC(=O)C3CC(Cl)=CCC3C(=O)O)c(C#N)c2C1 (stereo unspecified)	i	4.49	nt	nt	nt
